Test results taken from PubChem BioAssay AID1159580 (chemical genetic matrix, 2015).
Out of some 5,500 compounds screened, about 2,000 (36%) were called active. Inconclusive results (about 18%) are left out. The list shows a part of the results. Unmarked numbers belong to inactive results. Cut-off read from the data, not from the text of the source: active = normalized growth mostly below about 0.91 (no sharp cut-off); inconclusive = no clear call, values can overlap the other calls; inactive = mostly above about 0.92.

Test: chemical genetic growth profiling, strain panel (AID 1159580);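 note: tested at 20 µM; growth read once vehicle control cultures reached saturation at 30 °C; 1 = growth at the plate median or of vehicle wells; lower values mean less growth of the strain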
Details: growth OD

SMILES: C[C@]12CCC3c4ccc(O)cc4CCC3C1CCC2=O (stereo partly drawn)
- normalized growth (S. cerevisiae deletion strains, locus YJR066W, strain TOR1, hits give low values): 0.953
- normalized growth (S. cerevisiae deletion strains, locus YJR075W, strain HOC1, hits give low values): 0.977
- normalized growth (S. cerevisiae deletion strains, locus YKL009W, strain mrt4, hits give low values): 0.905
- normalized growth (S. cerevisiae deletion strains, locus YKL068W, hits give low values): 1
- normalized growth (S. cerevisiae deletion strains, locus YKL085W, strain MDH1 (second series), hits give low values): 1.02
- normalized growth (S. cerevisiae deletion strains, locus YKL085W, strain MDH1, hits give low values): 1.02
- normalized growth (S. cerevisiae deletion strains, locus YKL160W, strain elf1, hits give low values): 0.994
- normalized growth (S. cerevisiae deletion strains, locus YKR001C, strain vps1, hits give low values): 0.854 (active)
- normalized growth (S. cerevisiae deletion strains, locus YKR026C, strain gcn3, hits give low values): 1.02
- normalized growth (S. cerevisiae deletion strains, locus YKR091W, strain srl3, hits give low values): 1.02
- normalized growth (S. cerevisiae deletion strains, locus YLL001W, strain dnm1, hits give low values): 1.05
- normalized growth (S. cerevisiae deletion strains, locus YLL026W, hits give low values): 0.999
- normalized growth (S. cerevisiae deletion strains, locus YLL041C, strain sdh2, hits give low values): 1.02
- normalized growth (S. cerevisiae deletion strains, locus YLR027C, strain aat2, hits give low values): 0.973
- normalized growth (S. cerevisiae deletion strains, locus YLR039C, strain RIC1, hits give low values): 0.56 (active)
- normalized growth (S. cerevisiae deletion strains, locus YLR058C, strain SHM2, hits give low values): 0.97
- normalized growth (S. cerevisiae deletion strains, locus YLR102C, strain apc9, hits give low values): 1
- normalized growth (S. cerevisiae deletion strains, locus YLR113W, strain HOG1, hits give low values): 0.98
- normalized growth (S. cerevisiae deletion strains, locus YLR221C, strain rsa3, hits give low values): 1
- normalized growth (S. cerevisiae deletion strains, locus YLR258W, strain gsy2, hits give low values): 0.975
- normalized growth (S. cerevisiae deletion strains, locus YLR262C, strain YPT6 (second series), hits give low values): 0.609 (active)
- normalized growth (S. cerevisiae deletion strains, locus YLR262C, strain YPT6, hits give low values): 0.558 (active)
- normalized growth (S. cerevisiae deletion strains, locus YLR268W, strain sec22, hits give low values): 0.976
- normalized growth (S. cerevisiae deletion strains, locus YLR320W, strain mms22, hits give low values): 0.873 (active)
- normalized growth (S. cerevisiae deletion strains, locus YLR330W, strain CHS5, hits give low values): 1
- normalized growth (S. cerevisiae deletion strains, locus YLR342W, strain FKS1 (second series), hits give low values): 0.882
- normalized growth (S. cerevisiae deletion strains, locus YLR342W, strain FKS1, hits give low values): 1
- normalized growth (S. cerevisiae deletion strains, locus YLR357W, strain rsc2, hits give low values): 1.04
- normalized growth (S. cerevisiae deletion strains, locus YLR370C, strain arc18, hits give low values): 1.02
- normalized growth (S. cerevisiae deletion strains, locus YLR371W, strain rom2, hits give low values): 1.02
- normalized growth (S. cerevisiae deletion strains, locus YLR384C, strain iki3, hits give low values): 1.02
- normalized growth (S. cerevisiae deletion strains, locus YLR418C, strain cdc73, hits give low values): 0.985
- normalized growth (S. cerevisiae deletion strains, locus YML016C, strain PPZ1, hits give low values): 0.986
- normalized growth (S. cerevisiae deletion strains, locus YML032C, strain rad52, hits give low values): 0.924
- normalized growth (S. cerevisiae deletion strains, locus YML120C, strain ndi1, hits give low values): 1.03
- normalized growth (S. cerevisiae deletion strains, locus YML124C, strain tub3, hits give low values): 1.02
- normalized growth (S. cerevisiae deletion strains, locus YMR058W, strain fet3, hits give low values): 0.928
- normalized growth (S. cerevisiae deletion strains, locus YMR078C, strain ctf18, hits give low values): 0.987
- normalized growth (S. cerevisiae deletion strains, locus YMR125W, strain sto1, hits give low values): 1.06
- normalized growth (S. cerevisiae deletion strains, locus YMR129W, hits give low values): 1.02
- normalized growth (S. cerevisiae deletion strains, locus YMR205C, strain PFK2, hits give low values): 1.03
- normalized growth (S. cerevisiae deletion strains, locus YMR223W, strain ubp8, hits give low values): 0.987
- normalized growth (S. cerevisiae deletion strains, locus YMR231W, strain pep5, hits give low values): 0.993
- normalized growth (S. cerevisiae deletion strains, locus YMR307W, strain GAS1, hits give low values): 0.797
- normalized growth (S. cerevisiae deletion strains, locus YNL067W, strain RPL9B, hits give low values): 1
- normalized growth (S. cerevisiae deletion strains, locus YNL071W, strain lat1, hits give low values): 0.937
- normalized growth (S. cerevisiae deletion strains, locus YNL183C, strain NPR1, hits give low values): 0.936
- normalized growth (S. cerevisiae deletion strains, locus YNL209W, strain ssb2, hits give low values): 1.02
- normalized growth (S. cerevisiae deletion strains, locus YNL233W, strain BNI4, hits give low values): 0.976
- normalized growth (S. cerevisiae deletion strains, locus YNL248C, strain rpa49, hits give low values): 0.956
- normalized growth (S. cerevisiae deletion strains, locus YNL250W, strain rad50, hits give low values): 0.922
- normalized growth (S. cerevisiae deletion strains, locus YNL271C, strain bni1, hits give low values): 0.966
- normalized growth (S. cerevisiae deletion strains, locus YNL298W, strain CLA4, hits give low values): 0.902 (active)
- normalized growth (S. cerevisiae deletion strains, locus YNL307C, strain MCK1, hits give low values): 0.96
- normalized growth (S. cerevisiae deletion strains, locus YNL322C, strain KRE1 (second series), hits give low values): 1.05
- normalized growth (S. cerevisiae deletion strains, locus YNL322C, strain KRE1, hits give low values): 1.01
- normalized growth (S. cerevisiae deletion strains, locus YNR049C, strain mso1, hits give low values): 1.03
- normalized growth (S. cerevisiae deletion strains, locus YNR052C, strain pop2, hits give low values): 0.917
- normalized growth (S. cerevisiae deletion strains, locus YOL006C, strain TOP1, hits give low values): 0.838
- normalized growth (S. cerevisiae deletion strains, locus YOL012C, strain htz1): 1.42
- normalized growth (S. cerevisiae deletion strains, locus YOL147C, strain pex11, hits give low values): 1
- normalized growth (S. cerevisiae deletion strains, locus YOR001W, strain rrp6, hits give low values): 0.946
- normalized growth (S. cerevisiae deletion strains, locus YOR061W, strain CKA2, hits give low values): 0.969
- normalized growth (S. cerevisiae deletion strains, locus YOR069W, strain VPS5, hits give low values): 1
- normalized growth (S. cerevisiae deletion strains, locus YOR070C, strain gyp1, hits give low values): 0.997
- normalized growth (S. cerevisiae deletion strains, locus YOR080W, strain dia2, hits give low values): 1.02
- normalized growth (S. cerevisiae deletion strains, locus YOR083W, strain WHI5, hits give low values): 0.98
- normalized growth (S. cerevisiae deletion strains, locus YOR106W, strain vam3, hits give low values): 1.02
- normalized growth (S. cerevisiae deletion strains, locus YOR136W, strain idh2, hits give low values): 0.991
- normalized growth (S. cerevisiae deletion strains, locus YOR144C, strain elg1, hits give low values): 0.999
- normalized growth (S. cerevisiae deletion strains, locus YOR184W, strain ser1, hits give low values): 0.714 (active)
- normalized growth (S. cerevisiae deletion strains, locus YOR231W, strain MKK1, hits give low values): 0.969
- normalized growth (S. cerevisiae deletion strains, locus YOR265W, strain rbl2, hits give low values): 1
- normalized growth (S. cerevisiae deletion strains, locus YOR270C, strain vph1, hits give low values): 0.831
- normalized growth (S. cerevisiae deletion strains, locus YOR290C, strain snf2, hits give low values): 0.941
- normalized growth (S. cerevisiae deletion strains, locus YOR316C, strain cot1, hits give low values): 0.991
- normalized growth (S. cerevisiae deletion strains, locus YPL051W, strain arl3, hits give low values): 0.934
- normalized growth (S. cerevisiae deletion strains, locus YPL055C, strain LGE1, hits give low values): 0.863
- normalized growth (S. cerevisiae deletion strains, locus YPL078C, strain atp4, hits give low values): 0.954
- normalized growth (S. cerevisiae deletion strains, locus YPL106C, strain sse1, hits give low values): 1.03
- normalized growth (S. cerevisiae deletion strains, locus YPL240C, strain hsp82, hits give low values): 1.01
- normalized growth (S. cerevisiae deletion strains, locus YPL256C, strain CLN2, hits give low values): 1.02
- normalized growth (S. cerevisiae deletion strains, locus YPR119W, strain clb2, hits give low values): 1
- normalized growth (S. cerevisiae deletion strains, locus YPR141C, strain kar3, hits give low values): 1
- normalized growth (S. cerevisiae deletion strains, locus YPR163C, strain tif3, hits give low values): 0.927
- normalized growth (S. cerevisiae deletion strains, locus YPR167C, strain met16, hits give low values): 0.998
- normalized growth (S. cerevisiae deletion strains, strain wtn01, hits give low values): 0.967
- normalized growth (S. cerevisiae strains, strain wild type, hits give low values): 1
